Here are results for 25 compounds from PubChem BioAssay AID2685 (National Center for Advancing Translational Sciences (NCATS), 2010).

Hit rate of the full screen: of about 320,000 compounds, about 2,100 (0.66%) were called active. Roughly 53% stayed inconclusive and do not appear here. Calls come from the whole dose curve; as a rule, active = well fitted inhibition curve with a large enough effect in the signal ratio, with a control signal flat (not every such curve was filed as active); inconclusive = small, poorly fitted or top-dose-only effect, or effect the other way, or a change in a side signal; inactive = flat fitted curve, though single readings scatter; the % refers to the signal ratio. The full list was thinned out, with actives kept by preference.
Potency is the fitted concentration of half-maximal effect.

A short description of this experiment: qHTS Assay for Lipid Storage Modulators in Drosophila S3 Cells.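 For cell number change: cells counted by Cell Tracker Red CMTPX staining in the red channel.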 For lipid storage change, negative = inhibition: % is set by controls: 0 for no effect and ±100 for the full control effect. To be noted: BODIPY lipid droplet fluorescence, 18-24 h, cells fed with added oleic acid; cell number change: measured here: cell count max response; series mostly up to 46.1 µM; lipid storage change, negative = inhibition: at the top concentration. A digest of the protocol:
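Drosophila S3 cells got compounds at several concentrations plus oleic acid (400 uM solution). Laser-scanning cytometry with 488 nm excitation read lipid droplets at 500-530 nm and cells at 575-640 nm. Percent activity was relative to 20 uM Triacsin C.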
`Cc1cccc(NC(=O)c2sc(Cl)nc2C)c1C`: the “lipid storage change, negative = inhibition” value was 17.3% (inactive) and the cell number change came to 27.7%.
As for `COC(=O)C1=NN(C(C)(C)CC(C)=O)C2C(=O)N(C3CCCCC3)C(=O)C12` (configuration not stated), the “lipid storage change, negative = inhibition” value is -1.51% (inactive) and the cell number change is -0.806%.
On to `CCCCCCCc1c(O)nc(SCCN2CCOCC2)[nH]c1=O`, for which the “lipid storage change, negative = inhibition” value was 15% (inactive) and the cell number change was 2%.
As for `CC(=O)C1=C(O)C(=O)N(CCO)C1c1ccccc1` (configuration not stated), the “lipid storage change, negative = inhibition” value was -9.46% (inactive) and the cell number change was 1.42%.
`OCC1(CCc2ccccc2)CCN(Cc2cnc(N3CCCC3)s2)CC1`: the “lipid storage change, negative = inhibition” value was -4.43% (inactive) and the cell number change was determined as -1.4%.
As to `CC(=O)c1c(C)[nH]c(C(=O)NCc2cccs2)c1C`, the compound was called inactive.
As to `Cc1c(NC(=O)C(C)N2C(=O)C3CCCCC3C2=O)c(=O)n(-c2ccccc2)n1C` (configuration not stated), the call was inactive and the cell number change is 9.88%.
On to `COc1ccccc1CNS(=O)(=O)c1ccc2c(c1)CC(C)N2C(=O)C1CCC1` (configuration not stated), for which the Potency is 5.17 µM (active) and the cell number change was -14.7%.
The like results for `Cc1ccc2nsnc2c1NC(=O)c1ccc([N+](=O)[O-])o1` were, in that order, 18.4 µM (active) and 0.87%.
`CCCCSc1nc2sc3c(c2c(=O)n1-c1ccc(C)cc1)CCN(C)C3`: the “lipid storage change, negative = inhibition” value was -30% (inactive) and the cell number change was found to be 14.8%.
On to `CC(=O)N1CCN(C(=S)c2ccc(Cl)cc2)CC1`, for which the result was inactive and the cell number change amounted to -11.3%.
Consider `Cc1ccc(S(=O)(=O)NC(=O)Nc2ccc(OC(F)F)cc2)cc1`, for which the compound was called inactive and the cell number change is 7.38%.
On to `CC(C)(C)C(=O)Nc1ccc(C(=O)N/N=C/c2ccccc2OC(=O)c2ccc(Cl)cc2)cc1`, for which the “lipid storage change, negative = inhibition” value was 19.8% (inactive) and the cell number change was -1.11%.
On the same counts, the results for `Cc1cccc(N2CCN(C(=O)COc3ccc4c(c3)CCC4)CC2)c1C` are 0.152% (inactive) and 1.12%.
In the case of `Cc1cc2c(cc1S(=O)(=O)N1CCN(c3ccccc3)CC1)OCCN2C`, the “lipid storage change, negative = inhibition” value is 25.3% (inactive) and the cell number change was determined as -3.46%.
As to `COC(=O)c1ccc(Cc2ccccc2)o1`, the Potency is 25.9 µM (active) and the cell number change turned out to be 0.155%.
Regarding `CCS(=O)(=O)c1nc(S(=O)(=O)c2ccc(C)cc2)c(NCCN2CCOCC2)s1`, the call was inactive.
Regarding `Cn1c(=O)c2sccc2n2c(CCCC(=O)N3CCCCC3)nnc12`, the Potency was 10.3 µM (active) and the cell number change came out at -19.4%.
`C=CCn1c(C)c(C(C)=O)c(N2CCN(c3ccccc3)CC2)nc1=S`: the “lipid storage change, negative = inhibition” value was 4.46% (inactive) and the cell number change was found to be -14.3%.
With `O=C(/C=C/c1cccs1)c1cc(Cl)ccc1O`, the “lipid storage change, negative = inhibition” value was 10.1% (inactive) and the cell number change was 3.94%.
The like results for `Cc1ccccc1NC(=O)/C=C/c1cccs1` were, in that order, -3.06% (inactive) and -15.7%.
Regarding `COc1cccc(C2NC(=O)NC(C)=C2C(=O)Nc2cc(OC)ccc2OC)c1` (configuration not stated), the result was inactive and the cell number change is 10.2%.
In the case of `O=C1C2CCCN2C(c2cccs2)N1c1ccc(F)cc1` (configuration not stated), the “lipid storage change, negative = inhibition” value is 0.267% (inactive) and the cell number change turned out to be -1.44%.
As to `CCOC(=O)C1=C(C)N=C2SCCC(=O)N2C1c1cccs1` (configuration not stated), the “lipid storage change, negative = inhibition” value is 9.97% (inactive) and the cell number change was found to be -2.29%.
As to `Cn1c(N)c(C(=O)COC(=O)COc2ccccc2C#N)c(=O)n(C)c1=O`, the compound was classed as inactive.
